This is one part of a sample in which hits are shown more often than they occur.
Pf Dd2 growth: inhibitors of Plasmodium falciparum Dd2 growth. P. falciparum Dd2 growth, SYBR Green, 72 h. Potency, µM (highest dose often 28.9 µM), for the others: top-dose activity, negative = inhibition, actives largely listed as inhibitors. 120,000 compounds, 4.3% hits. AID 1347417; active means well fitted inhibition curve with a large enough effect;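 further: plate controls were DMSO vehicle for no effect and reference drug for full effect; nearly all actives have a fitted effect of over 65% in size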
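Readout: SYBR Green fluorescence, 485 nm excitation, 535 nm emission, after ~16 h lysis at 37C. Before that, Dd2-infected red cells (2.5% hematocrit) grew 72 h with compound, 29 uM top final concentration.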
* marks the source's active call; other numbers are inactive results; i = inactive; [ ] = dose if it differs, or a comment. Potency means the concentration at half of the fitted maximal effect.

SMILES	Pf Dd2 growth
CCn1c2ccccc2c2cc(NC(=O)COc3cccc(C)c3)ccc21	i
COc1cccc(NC(=O)CCC2CCN(C(=O)c3cnc(C)[nH]c3=O)CC2)c1	-6.2%
Cc1noc([C@H]2CCN(Cc3ccsc3)C[C@H]2NC(=O)C2CC2)n1	-8.5%[5.79 µM]
CC(C)Oc1ccc(CNC(=O)Cn2c(-c3cccs3)cc3ccccc32)cc1	-7.8%
COc1ccc(C2C=C(c3ccccc3)Nc3nc(NS(=O)(=O)c4ccc(C)cc4)nn32)cc1 (stereo not drawn)	19.8%
CCOc1cc(C2C(C(=O)OC)=C(C)NC3=C2C(=O)c2ccccc23)ccc1OC (stereo not drawn)	10µM*
CN(C)CC1(O)CCN(C(=O)Cn2cc(C(=O)C3CC3)c3ccccc32)C1 (stereo not drawn)	-5.0%
Cc1oc2c(c1C(=O)N1CCOCC1)CN(C(=O)c1ccncc1)CC2	-28.5%
CCC[C@@H]1CN(Cc2[nH]cc(C)c(=O)c2C)C[C@H]1C(=O)O	-5.1%
Nc1ccsc1C(=O)N1CCC2(CCC(=O)N(CC3CCCO3)C2)CC1 (stereo not drawn)	-11.6%
O=C(Nc1ccc(Cl)cc1)N1CCC2(CC1)CCN(Cc1cccs1)c1ccccc1O2	1.41µM*
CC(C)CN(CC(C)C)CC(O)Cn1cc(/C=C/C(=O)c2ccccc2)c2ccccc21 (stereo not drawn)	2.51µM*
Cc1noc(C)c1[S+](=O)([O-])N1CCC2(CC1)C(=O)NN=C2c1ccncc1	5.5%
COc1ccc(C(=O)N2CC[C@H](CO)[C@H](NC(=O)C3CC3)C2)cc1F	-4.5%
Cc1ccc(-c2nc3ccc(Cl)cn3c2Nc2ccccc2C)s1	-0.7%
Cc1ccc(C(=O)NC2CCN(c3ccc(F)cc3)C2=O)cc1C (stereo not drawn)	-18.6%
O=C(NCC1Cn2cccc2C(=O)N1Cc1ccccc1)c1ccncc1 (stereo not drawn)	-6.8%
COc1ccc(CN2C(=O)CO[C@H](c3ccc(NC(=O)NC(C)(C)C)cc3)[C@H]2CO)cc1	i
COc1ccc(S(=O)(=O)N2CC(F)(F)C[C@H]2c2nc(C)no2)cc1	-7.2%
COc1ccccc1C(=O)NC1CCN(c2cnn(CC3CC3)c(=O)c2)CC1	i
CCc1ccccc1Nc1sc(C(=O)c2cccc(OC)c2)c(N)c1S(=O)(=O)c1ccccc1	11.2µM*
CC(C)c1ccc(NS(=O)(=O)c2cc(Br)cc3c2N(C(=O)C2CC2)CC3)cc1	-13.6%
CCCn1ncc(C(=O)N2C[C@H](CO)C[C@H](CN3CCCC3)C2)c1C	-2.4%
CCOc1ccc(C(=O)N2CCC[C@H]2c2nc(-c3ccccc3Cl)no2)cc1	5.2%
Cc1cc(C(F)(F)F)nn1CC(=O)N1CCCCCCN(C)C(=O)[C@@H]2CCC[C@@H]21	-27.3%
SMILES	Pf Dd2 growth
O=C(O)CCC1CCCN(S(=O)(=O)c2ccc(F)cc2)C1 (stereo not drawn)	-0.3%
CCC(=O)N1CCc2cc(Br)cc(S(=O)(=O)NCCc3ccccc3Cl)c21	-21.7%
c1coc(CNC2(Cc3cc(CN4CCOCC4)on3)COC2)c1	14.5%[44.1 µM]
Cc1nn(C)c(C)c1CCC(=O)NC1CCc2n[nH]c(=O)n2CC1 (stereo not drawn)	i
Cn1c(=O)n(C)c2cc(S(=O)(=O)NCC3(O)CCCNCC3)ccc21 (stereo not drawn)	-9.4%
O=C(NCc1cccs1)c1ccc2c(c1)n(Cc1cccc(F)c1)c(=O)c1ccnn12	5.62µM*
Cc1cc(C)cc(N2CCN(Cc3cn(-c4ccccc4)nn3)CC2=O)c1	11.2µM*
COCC1CN(C)CC12CCN(C(=O)Cn1c(=O)oc3ccccc31)CC2 (stereo not drawn)	-7.5%
COc1cccc([S+](=O)([O-])N2CCC3(Cc4ccccc4NC3=O)C2)c1 (stereo not drawn)	-1.5%
COc1ccc(CCNc2ncnc3c2CN(C2CCCNC2)C(=O)CN3C)cc1 (stereo not drawn)	11.0%
CC(C)CCN1CCc2ncc(C(=O)NCc3ccccc3)n2CC1	i
CC1CCCN(Cc2c(O)ccc3c(=O)c(Oc4ccccc4Cl)c(C(F)(F)F)oc23)C1 (stereo not drawn)	0.891µM*
COC(=O)C1=C(C)N=C2SC=C(CC(=O)NCC3CCCO3)N2C1c1ccccc1C (stereo not drawn)	-15.7%
Cn1c([C@H]2CCN(Cc3cccc(C#N)c3)C2)nc2ccccc21	10µM*
O=C1NCCCCCN(C(=O)NCc2ccc(F)cc2)[C@H]2CCC[C@@H]12	24.4%
CC(C)c1nc2c(c(-c3ccc(O)cc3)n1)CN(Cc1ccccc1)CC2	-4.9%
O=C(Nc1ccccc1)N1CC(c2nc(CCOCC3CC3)no2)C1	-15.8%
Cc1ccc(CN2C(=O)c3ccccc3Sc3ccc(C(=O)N4CCC5(CC4)OCCO5)cc32)cc1	8.91µM*
O=C(C1CCCC1)N1CC2(CCN(CC3CC3)C2)Cc2ccccc21 (stereo not drawn)	8.91µM*
O=C1Nc2ccccc2CNC12CCN(CC1CCNC1)CC2 (stereo not drawn)	16.3%
O=C(c1ccc2c(c1)N(Cc1ccccc1)C(=O)c1ccccc1S2(=O)=O)N1CCc2ccccc21	11.2µM*
CCOc1cc(-c2nnc(SCC(=O)Nc3ccc(F)c(F)c3)nc2-c2ccc(OC)c(OCC)c2)ccc1OC	15.4%
COCCC(=O)N1CCCC(c2nc(CCOc3cccc(C)c3)no2)C1 (stereo not drawn)	-8.3%
COc1ccc(Nc2cnc3ccc(-c4ccc(F)cc4)nn23)cc1OC	2.82µM*
COc1ccc(N2CCN(CCCNC(=O)Cn3c(-c4cccs4)cc4ccccc43)CC2)cc1	11.2µM*
SMILES	Pf Dd2 growth
CCOC(=O)C1=C(CN(C)Cc2ccccc2)NC(=O)NC1c1ccc(OC)cc1 (stereo not drawn)	i
C=CCN(C)C(=O)C[C@@H]1c2nc(NC(=O)c3ccc(OC)cc3)sc2C[C@@H]2[C@](C)(CO)[C@H](O)CC[C@]21C	-6.1%
CCNC(=O)[C@@H]1C[C@H](N)CN1C(=O)c1c(C)nc2sccn12	0.9%
CCOC(=O)c1c(NC(=O)/C=C/c2ccc(OC)c(OC)c2)sc(C(C)=O)c1C	39.8%
CC(C)N1CCC2(CC1)CN(C(=O)C1CCOCC1)Cc1ccccc1O2	i
CC(C)(Oc1nn(CCN2CCOCC2)c2ccccc12)C(=O)NCc1ccncc1	i
CC(=O)NC[C@@H]1C=C(C)[C@H](CC(=O)N(C)Cc2ccccc2)C[C@H]1C(C)C	i
CCOc1ccc(CNC(=O)c2cc(=O)[nH]c3ccc(S(=O)(=O)N4CCCC4)cc23)cc1	4.6%
CCN1C(=O)C2(CCN(S(=O)(=O)c3ccc(Cl)cc3C)CC2)c2ccccc21	1µM*
Cn1cc(Cl)cc1C(=O)N1CCCC(c2ccc(C(=O)O)cc2)C1 (stereo not drawn)	i
Cc1ccc(S(=O)(=O)N2CCN(Cc3cc(=O)n4nc(-c5ccccc5Cl)sc4n3)CC2)cc1	15.1%
CC(C)[C@H]1CN(c2cnccn2)C[C@@H]1NC(=O)C1(C#N)CCOCC1	-18.2%
COC(=O)CC[C@H]1CNC(=O)[C@@H]2[C@@H](CCN2C(=O)NC(C)C)N1C	4.8%[44.1 µM]
COCCOC1CCN(S(=O)(=O)c2c(C)noc2C)CC1	41.0%
O=C1c2c(nc(COc3cccnc3)n2Cc2ccccc2)NCCN1CCOc1ccccc1	-13.3%
COc1cccc(CN2C(=O)OC3(CCN(C(=O)CCc4cccnc4)CC3)C2(C)c2cccnc2)c1 (stereo not drawn)	i
COc1ccc(C2(C(=O)N(C)Cc3ccc(F)cc3)CCOCC2)cc1	3.5%
COc1ncc(C(=O)NCc2cccnc2N2CCN(C(C)=O)CC2)cn1	6.2%
O=c1cc(CN2CCCC(CCc3ccccc3C(F)(F)F)C2)[nH]c(=O)[nH]1 (stereo not drawn)	-11.7%
